# Screens (PubChem BioAssay)
# TEAD-YAP inh – TEAD-YAP interaction inhibition; HEK-TIYL cells, TEAD-Gal4/YAP UAS-luciferase luminescence; inhibition, % at 9.12 µM; 640,000 compounds, 1.4% hits; AID 1259422; in the data active means inhibition above about 32%;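 further: 0% = median of test compound wells and 100% = reference inhibitor wells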
# FBW7 activator – activators of human E3 ligase FBW7. AlphaScreen FBW7–phospho-cyclin E peptide binding, activator screen. normalized activity (activation), % at 26.1 µM. 650,000 compounds, 0.13% hits; in the data active means normalized activity above about 1.9%;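 further: purified mutant Fbw7 with reduced substrate affinity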
# MITF inh – blocks human microphthalmia-associated transcription factor; AlphaScreen MITF homodimerization, bead proximity signal; inhibition, % at 2.6 µM; 650,000 compounds, 0.91% hits; in the data active means inhibition above about 50%;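 further: 0% = vehicle wells with protein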
# GPR151 ag – human GPR151 activation. Q8TDV0. PathHunter beta-arrestin GPR151 cells, luminescence. activation, % at 11.2 µM. 650,000 compounds, 1% hits; in the data active means activation above about 4.9%;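 further: 0% = median of compound wells and 100% = cells with positive control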
# Target sequence (Q8TDV0 whole entry, looked up): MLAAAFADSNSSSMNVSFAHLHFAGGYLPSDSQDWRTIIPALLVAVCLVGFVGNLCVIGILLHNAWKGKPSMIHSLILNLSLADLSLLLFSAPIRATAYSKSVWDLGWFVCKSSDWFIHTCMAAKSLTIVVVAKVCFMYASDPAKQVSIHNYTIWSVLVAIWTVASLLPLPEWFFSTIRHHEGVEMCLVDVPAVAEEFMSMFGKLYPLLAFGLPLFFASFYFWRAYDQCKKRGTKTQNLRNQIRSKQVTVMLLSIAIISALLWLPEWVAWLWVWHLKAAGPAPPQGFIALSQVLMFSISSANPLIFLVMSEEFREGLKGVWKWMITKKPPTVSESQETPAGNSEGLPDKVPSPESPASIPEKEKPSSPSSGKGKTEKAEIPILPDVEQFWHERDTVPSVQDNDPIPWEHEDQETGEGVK
# GPR151 conf act – human GPR151 activation, confirmation screen; shares compounds with GPR151 ag; GPR151 PathHunter beta-arrestin cells, luminescence, 90 min; % of EA-reagent control over plate median; activation, % at 11.2 µM; 6,700 tested, under 10 active; AID 1508609;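 active means mean percent activation across replicates above the confirmation screen cutoff of 4.91%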
# GPR119 ag – GPR119 activation, counter-screen for GPR151 activators. shares compounds with GPR151 ag. GPR119 PathHunter beta-arrestin cells, luminescence, 90 min; 0 = compound-well median, 100 = enzyme-acceptor control. activation, % at 11.2 µM. 6,700 compounds, 0.3% hits;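 active means mean percent activation in the counterscreen above 29.09%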;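 further: counterscreen on off-target GPR119 to flag nonselective hits from the GPR151 activator screen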
# * hit, by the source's call; · = not tested or not shown. Shown are actives, neighbours in structure and some others; about 3.4% of the full set was active somewhere.
SMILES,TEAD-YAP inh,FBW7 activator,MITF inh,GPR151 ag,GPR151 conf act,GPR119 ag
O=C(C[n+]1cccc2ccccc21)c1ccc(Br)cc1,-2,0,-5,15*,0,-2
COc1ccccc1NC(=O)CC(NCC1CCCO1)C(=O)O (stereo not given),-3,1,-2,-1,·,·
COc1cc(Br)cc(CN2CCN(C=O)CC2)c1O,4,0,-18,7.3*,1,2
OCC1(Cc2ccccc2)CCN(Cc2cccc3c2OCO3)CC1,-4,0,-3,5.0*,0,-3
Nn1c(SCC(=O)Nc2cccc([N+](=O)[O-])c2)nncc1=O,10,0,17,-2,·,·
CC(CN1C(=O)CCC1CCNCc1ccccc1F)c1ccccc1 (stereo not given),4,0,3,-2,·,·
C=CCOc1c(Cl)cc(CNCCC)cc1OC,3,0,-8,2,·,·
CCOC(=O)N1CCN(C(=O)C2CCN(Cc3ccc(CC)cc3)CC2)CC1,-3,0,42,-2,·,·
CC(C)n1cnc2c(NCCN3CCOCC3)nc(Nc3ccc(-n4ccnc4)cc3)nc21,15,0,12,6.2*,-2,-15
CCOc1ccc(Br)cc1/C=N\NC(=O)c1cc(C)[nH]n1,-1,0,20,7.1*,0,14
CCOC(=O)c1ccc(NC(=O)CCC(=O)OCC(=O)c2ccc([N+](=O)[O-])cc2)cc1,3,0,0,7.4*,0,8
CCN(CC)c1n[nH]c(-c2cccc(Cl)c2)n1,-30,0,14,5.3*,-1,-8
O=C(Nc1cccc(F)c1)c1cccn(OCc2ccccc2F)c1=O,-31,0,8,-1,·,·
COc1ccc(Cl)cc1NC(=O)Nc1nnc(N(C)Cc2ccccc2)s1,11,0,12,0,·,·
N#Cc1ccc(/C=N/NC(=S)NCc2ccccc2)cc1,3,0,8,0,·,·
CCCCCCOc1ccc(C(=O)OCC(=O)c2ccccc2)cc1,9,0,-4,-1,·,·
CCC(C)N(CCCNC(=O)c1nc(-c2cccnc2)no1)Cc1ccco1 (stereo not given),-2,0,11,1,·,·
CCCCCC(=O)NNC(=O)c1ccc([N+](=O)[O-])cc1,-2,0,-4,0,·,·
Cc1ccc([N+](=O)[O-])cc1S(=O)(=O)Nc1cccc(-c2cn3cccnc3n2)c1,-6,0,3,6.1*,0,12
Cc1nc(NCCNC(=O)C(C)(C)C)c2c3c(sc2n1)CCCC3,6,0,16,1,·,·
Cc1cc2c(cc1C)C(c1cc([N+](=O)[O-])ccc1Cl)CC(=O)N2 (stereo not given),-2,0,4,5.0*,2,10
CCCCN(C)C(=O)CN1C(=O)C(CC)Oc2ccc(C)cc21 (stereo not given),-2,0,-16,8.8*,0,-9
Cc1cccn2c(=O)c3cc(C(=O)N4CCc5ccccc54)sc3nc12,4,0,10,5.0*,0,6
CCCCCCCC1C(C#N)=C(N)OC2=C1C(=O)CC(C)(C)C2 (stereo not given),-2,0,4,1,·,·
Cc1ccc2c(c1)cc(CN(Cc1cccs1)C(=O)C1CC1)c1nnnn12,-3,1,17,5.4*,0,4
SMILES,TEAD-YAP inh,FBW7 activator,MITF inh,GPR151 ag,GPR151 conf act,GPR119 ag
Cc1ccc(S(=O)(=O)NC(=O)N2c3ccccc3CCc3ccccc32)cc1,-1,0,-4,7.4*,-1,-13
Cc1sc2ncnc(N/N=C/c3cccc([N+](=O)[O-])c3)c2c1C,-4,0,-8,2,·,·
Cc1cc(Nc2ccc3c(c2)OCO3)nc(Nc2nc3ccccc3n2C)n1,0,0,-10,7.4*,0,-1
Cn1c(=NC(=O)CN2C(=O)CCC2=O)sc2cc(F)cc(F)c21,1,0,-3,2,·,·
O=C(NCCc1ccc(F)cc1)c1ccc([N+](=O)[O-])cc1Cl,-83,0,11,11*,0,7
O=C(NN=C1CCCC1)C(O)(c1ccccc1)c1ccccc1,-10,0,-6,0,·,·
CCOC(=O)/C(N=Nc1sc(C(=O)OCC)c(C)c1C(=O)OCC)=C(\O)CCl,-5,0,3,6.7*,1,-3
Fc1cccc(F)c1-c1cn[nH]c1C1CCCN(Cc2ccn[nH]2)C1 (stereo not given),7,0,-6,-1,·,·
O=C(Nc1cc(Cl)ccc1O)c1cc2n(n1)C(C(F)(F)F)CC(c1ccc(Cl)cc1)N2 (stereo not given),3,0,-8,0,·,·
CC(C)n1cnc2c(Nc3ccccc3)nc(Nc3ccc(C(F)(F)F)cc3)nc21,-8,0,9,1,·,·
CC(=O)Nc1ncc(Cc2ccc(Cl)cc2)s1,11,0,2,2,·,·
COCCN1C(=O)C(O)=C(C(=O)c2cc3ccccc3o2)C1c1cccc([N+](=O)[O-])c1 (stereo not given),8,0,10,5.7*,-1,-11
COCCCNC(=O)c1ccc(CNc2nc(=S)[nH]c3ccccc23)cc1,-6,0,-2,5.9*,0,10
O=C(COc1ccc(Br)cc1Cl)N1CCCCC1,-18,0,6,2,·,·
O=S(=O)(c1ccc(S(=O)(=O)n2cnc3ccccc32)cc1)N1CCCC1,4,0,3,6.0*,1,1
COc1ccc(C2NC(C(=O)O)Cc3c2[nH]c2ccccc32)cc1Cn1cc([N+](=O)[O-])cn1 (stereo not given),-11,0,-1,0,·,·
Cc1cc(OCCOCCN2CCN(C)CC2)cc(C(C)C)c1,4,0,32,0,·,·
Cc1cc(F)ccc1NC(=O)CN(C)S(=O)(=O)c1ccc2c(c1)C(C)(C)C(=O)N2C,5,0,12,0,·,·
COc1ccc(CCNC(=O)C2CCN(c3ccc(Cl)nn3)CC2)cc1,-2,0,-14,2,·,·
COc1ccc(Nc2nnc(Cc3ccccc3Cl)c(=O)[nH]2)c(OC)c1,5,0,-1,6.4*,1,12
CC(=O)c1c(C)[nH]c(C(=O)N2CCN(c3ccccc3F)CC2)c1C,4,0,6,0,·,·
CC(C)NC(=O)CSc1nc(Cc2ccccc2)nc2ccccc12,-12,0,-18,-1,·,·
